HRas wt GTP – modulators of GTP binding to HRas wildtype, primary screen, biochemical, bead-based flow cytometry, multiplex; GTP binding activity, % at 10 µM; hit rate 0.14% among 190,000; AID 759, 2007; GST-Ras wt beads, Bodipy-FL-GTP binding; actives lie on both sides; GTPase HRas (Homo sapiens), P01112;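 active means GTP binding activity at least 20% away from the 100% baseline, either lowered as inhibitor or raised as activator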;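 further: 0% = unlabeled GTP competition control and 100% = no-compound control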
Target sequence (P01112 whole entry, looked up): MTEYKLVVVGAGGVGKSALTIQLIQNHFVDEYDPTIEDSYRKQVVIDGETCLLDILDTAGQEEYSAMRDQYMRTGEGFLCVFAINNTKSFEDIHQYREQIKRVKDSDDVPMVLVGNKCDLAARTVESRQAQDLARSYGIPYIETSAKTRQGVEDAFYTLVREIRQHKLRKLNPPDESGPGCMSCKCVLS
Rac1 act GTP bind – GTP binding modulators of activated mutant Rac1, primary screen, biochemical, bead-based flow cytometry, multiplex, fluorescent GTP; hit rate 0.11% among 190,000; GST-Rac1 activated beads; actives lie on both sides; 100% means binding = to untreated wells; Ras-related C3 botulinum toxin substrate 1 (Homo sapiens), P63000; percent activity (GTP binding), % at 10 µM; AID 764, 2007;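 active means GTP binding at least 20 percentage points away from the 100% baseline, in either direction, so actives lie on both sides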
Rac1 wt modul – wildtype Rac1 GTP binding modulators, primary screen, biochemical, GST-Rac1 beads, flow cytometry, multiplex | GTP binding activity (% of control), % at 10 µM | Ras-related C3 botulinum toxin substrate 1 (Homo sapiens), P63000 | hit rate 0.27% among 190,000 | fluorescent GTP binding; actives lie on both sides; 0 = cold GTP competed, 100 = untreated;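 active means GTP binding activity at least 20 points away from the 100% control level, either lower or higher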
Rab7 wt GTP bind – modulators of GTP binding to Rab7, primary screen, biochemical, wildtype, multiplex bead flow cytometry. Rab7 GTPase wild type (dog), Bodipy-FL-GTP binding. GST-Rab7 beads, fluorescent GTP binding; actives lie on both sides; untreated = 100%, excess cold GTP = 0%. GTP binding activity (percent of control), % at 10 µM. hit rate 0.055% among 190,000;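 active means fluorescent GTP binding to Rab7 beads changed by at least 20 points from the 100% baseline, either direction, mostly lower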;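 further: median green fluorescence of bound Bodipy-FL-GTP per Rab7 bead population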
Cdc42 wt – modulators of GTP binding to wildtype Cdc42, primary screen, biochemical, multiplex bead flow cytometry, Bodipy-GTP; Cell division control protein 42 homolog (Homo sapiens), P60953; GST-Cdc42 beads; actives lie on both sides; percent activity (GTP binding), % at 10 µM; hit rate 0.2% among 190,000; AID 761, 2007;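 active means percent activity GTP binding at least 20 points away from the 100% baseline, either down as inhibitor or up as activator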;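 further: median bead fluorescence of bound Bodipy-FL-GTP at 100 nM; 0% = excess unlabeled GTP control and 100% = no compound control; below 100% means less GTP binding so inhibitor and above means activator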
Target sequence (P60953 whole entry, looked up): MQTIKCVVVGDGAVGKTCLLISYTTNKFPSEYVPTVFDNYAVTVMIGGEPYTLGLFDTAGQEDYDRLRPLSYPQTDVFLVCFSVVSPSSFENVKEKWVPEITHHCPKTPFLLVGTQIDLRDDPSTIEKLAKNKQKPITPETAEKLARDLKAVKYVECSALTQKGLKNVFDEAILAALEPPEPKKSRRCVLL
Rab2 wt GTP – modulators of GTP binding to Rab2A wildtype, primary screen, biochemical, dog, bead-based flow cytometry, multiplex; Ras-related protein Rab-2A (Canis lupus familiaris), P61105; GST-Rab2 wt beads, Bodipy-GTP binding; GTP binding activity, % at 10 µM; hit rate 0.19% among 190,000; AID 760, 2007;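 active means GTP binding activity at least 20 points away from 100%, either lowered or raised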;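 further: 0% = beads with excess unlabeled GTP and 100% = no-compound control corrected for plate trend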
An asterisk follows results filed as active; ? = inconclusive; . = no result given; [ ] = another dose, or the depositor's remark. Hits are enriched below; roughly 0.38% of the tested compounds scored in any of these assays.

SMILES	HRas wt GTP	Rac1 act GTP bind	Rac1 wt modul	Rab7 wt GTP bind	Cdc42 wt	Rab2 wt GTP
Cc1ccc(CS(=O)(=O)c2ccccc2-c2nnc(-c3ccc(Cl)cc3)o2)cc1	80	90	93	77*	93	86
Cc1ccccc1NC(=O)CN1C(=O)S/C(=C\c2ccc(-c3cc(C(=O)O)ccc3C)o2)C1=O	86	83	87	91	79*	85
N#CC(c1ccc(Cl)nn1)c1ccc(Cl)cc1Cl (stereo unspecified)	108	99	121*[activator]	105	112	108
Nc1c(S(=O)(=O)c2cccc(Cl)c2)c2nc3ccccc3nc2n1/N=C/c1ccc(O)c(O)c1	63*	80	79*	?	63*	76*
Nc1[nH]n2c(=O)c3c(nc2c1N=Nc1ccc(Cl)cc1)CCCC3	86	84	74*	89	86	81
C=C(C)COc1ccc(-c2n[nH]c(C)c2-c2ccc(Br)cc2)c(O)c1	88	92	79*	95	84	94
CCOc1cccc(-c2nn3c(-c4ccco4)nnc3s2)c1	80	90	88	91	80	78*
CCN(CC)S(=O)(=O)c1ccc2c(c1)c(=O)c(C(=O)N1CCc3ccccc3C1)cn2C	119	109	132*[activator]	116	115	118
c1ccc2oc(-c3csc(N4CCOCC4)n3)cc2c1	95	97	96	97	92	94
COc1ccc(-n2cc(-c3ccccc3)c3c(N4CCOCC4)ncnc32)cc1	97	98	99	94	97	96
Cc1cc(NC(=O)CSCC(=O)N(c2cccc(Cl)c2)C(C(=O)NC2CCCCC2)c2ccc(O)c(O)c2)no1 (stereo unspecified)	100	100	101	104	98	98
CC(=O)c1cc(-c2ccc(F)cc2)n(CCC(=O)Nc2cccc(C)n2)c1C	102	99	103	105	101	101
Cc1noc(C)c1COc1cccc(C(=O)NCc2ccccc2Cl)c1	52*	74*	72*	67*	71*	69*
Cc1ccc(NC(=S)NNC(=O)c2cn(C)nc2C)cc1	113	108	134*[activator]	107	118	114
COc1cccc2c(SCC(=O)N/N=C/c3ccc(O)c(O)c3)cc(C)nc12	79*	84	65*	89	71*	75*
COc1ccc(S(=O)(=O)N(C)C)cc1NC(=O)Cc1cccs1	98	101	105	97	102	99
O=c1[nH]c(N/N=C/c2ccc(O)cc2)nc2ccccc12	76*	89	77*	91	83	77*
Cc1cc(C(=O)Oc2ccccc2C(=O)O)c(C)o1	110	119	127*[activator]	104	120*[activator]	116
COc1ccc(C(=O)NC(=S)N2CC(C)OC(C)C2)cc1 (stereo unspecified)	91	98	137*[activator]	93	154*[activator]	98
Cc1ccc(N=Nc2c(N)[nH]n3c(=O)cc(-c4ccccc4)nc23)cc1	85	77*	79*	83	79*	78*
Cc1cc(C)nc(Nc2nc(=O)c3ccccc3s2)n1	110	114	165*[activator]	104	135*[activator]	117
COc1ccccc1NS(=O)(=O)c1cccc(C(=O)NCc2ccco2)c1	98	99	99	95	98	99
N#CCC(=O)Nn1c(=S)[nH]c2ccccc2c1=O	101	98	106	96	103	99
COc1cc(/C=N/Nc2ccc(F)cc2F)cc(OC)c1OC	99	97	101	99	98	97
Cc1c(Cl)cccc1NS(=O)(=O)c1ccc2c(c1)C1C=CCC1C(c1ccc(C(=O)O)cc1)N2 (stereo unspecified)	83	73*	84	92	78*	80
SMILES	HRas wt GTP	Rac1 act GTP bind	Rac1 wt modul	Rab7 wt GTP bind	Cdc42 wt	Rab2 wt GTP
S=C(Nc1ccc(Oc2ccc(NC(=S)NC3CCCCC3)cc2)cc1)NC1CCCCC1	101	99	106	98	104	101
CN(Cc1ccno1)C(=O)CC1C(=O)NCCN1CC(c1ccccc1)c1ccccc1 (stereo unspecified)	97	98	101	95	96	97
C/C(=N\NC(=O)c1c[nH]c2ccccc12)c1ccc(C)o1	84	92	79*	92	84	85
Cc1c(C(=O)N2CCOCC2)oc2ccc(S(=O)(=O)N3CCCC3)cc12	103	100	103	100	102	103
O=C(O)CCSc1nc2ccccc2s1	97	95	100	95	99	98
CCC(SC1=N/C(=C/c2ccccc2)C(=O)N1c1ccccc1)C(=O)Nc1cc(C)on1 (stereo unspecified)	99	101	102	101	102	102
CCCCCCCCSc1nnc2[nH]c(=O)cc(N)n12	84	.	.	.	69*	.
S=C(Nc1ccc(Oc2ccccc2)cc1)NC1CCCCC1	107	107	141*[activator]	104	115	115
CCOc1ccc(Oc2ccc(Cl)cc2N)cc1	98	94	97	105	93	98
COc1ccc(CNC(=S)NC(C)CCc2ccccc2)cc1 (stereo unspecified)	95	95	98	96	96	97
O=c1nc2c(O)cccn2c2c1c(=O)[nH]c1ccccc12	59*	77*	61*	81	70*	62*
CCCc1cc(NCC2CCCO2)n2c(nc3ccccc32)c1C#N (stereo unspecified)	97	98	96	94	95	97
Cc1ccccc1C(=O)Nc1ccc2c(C#N)c3nc4ccccc4nc3n2c1	80	88	76*	89	88	76*
O=C(NCC1CCCN(C(=O)NCc2ccccc2)C1)c1ccc2c(c1)OCO2 (stereo unspecified)	95	96	99	94	98	97
COc1ccc(/C=C2/N=C(SCC(=O)Nc3cc(C)on3)N(c3ccccc3)C2=O)cc1	81	91	77*	95	85	82
COc1ccc(C(=O)Nc2nc3nccc(-c4ccccc4)n3n2)cc1	97	101	105	100	102	97
CNC(=S)N=Nc1c(O)[nH]c2ccccc12	79*	84	69*	85	80	72*
